Compound activity from PubChem BioAssay.
Vif imaging = HIV Vif inhibition; HEK293T cells, Vif self-association by quenched fluorescence, imaging, 24 h; inhibition, % at 7.49 µM; actives 0.35% (n = 340,000); in the data active = inhibition above about 50%, passing the limit was not always enough; inconclusive = no clear call, values can overlap the other calls; inactive = below about 31%
F508del corr = correctors of CFTR F508del function in bronchial epithelial cells; CFBE cells, YFP halide quenching; stimulated with forskolin plus potentiator P3; % fluorescence drop versus neutral controls; activity (quench increase), % at 7.58 µM; actives 0.36% (n = 350,000); AID 720511;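 active = mean added fluorescence quench of at least 8% versus neutral control, with both replicates also reaching 8%; inconclusive = only one of the mean or replicate conditions met; inactive = mean below 8% and not both replicates reaching 8%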;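 also: cells transiently co-express mutant CFTR-F508del with the halide-sensitive YFP; corrector assay measuring rescue of mutant channel to the surface after 24 h compound exposure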
FGF22 binding-1 = shifts melting point of recombinant human FGF22. recombinant FGF22 thermal shift, SYPRO orange fluorescence; percent of sucrose octasulfate shift, DMSO zero. actives 1.5% (n = 340,000). activity (Tm shift, normalised), % at 9.99 µM. Q9HCT0;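 active = mean Tm shift, scaled 0 neutral to 100 positive control, at about 1.3% or above, every replicate too, limit read from the data; inconclusive = no clear call, values can overlap the other calls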
Target sequence (Q9HCT0 whole entry, looked up): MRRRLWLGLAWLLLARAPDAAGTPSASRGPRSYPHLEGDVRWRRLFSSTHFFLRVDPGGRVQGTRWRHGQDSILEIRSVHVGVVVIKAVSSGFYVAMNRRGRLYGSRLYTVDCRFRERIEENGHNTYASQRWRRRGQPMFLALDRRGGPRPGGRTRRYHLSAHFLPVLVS
FGF22 binding-2 = binders of human FGF22 by thermal shift; actives 2% (n = 1,000); thermal shift activity, °C (ΔTm) at 38 µM; shares compounds with FGF22 binding-1; recombinant FGF22 thermal shift, SYPRO orange fluorescence;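 active = fitted rise in melting shift crosses a set limit at or below the top valid dose tested; inconclusive = flat fit at mid-level activity, or a poor quality fit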
FGF22 TSA = binders of human FGF22 by thermal shift | shares compounds with FGF22 binding-1 | Thermal shift assay, SYPRO orange, melting temperature shift | Tm shift (activity), % at 38 µM | 50 tested, under 10 active | AID 743017;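 active = compounds whose fitted dose curve of melting temperature shift rises past a set threshold within the tested doses; inconclusive = flat curve at moderate activity, or poor curve fit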
TSA no protein = compound-only SYPRO artifact for FGF22 binders; AC50, µM (titrated, usually from 38 µM); actives 2% (n = 1,000); shares compounds with FGF22 binding-1; compound-only SYPRO orange thermal shift counter-screen, no protein;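 active = rising signal whose fitted curve reaches the 0.54 level within the top valid dose, showing a melting point, actives reach about 13 µM in these data; inactive = the rest, including activity in the opposite direction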; also: value is where the raw curve crosses a fixed level and not half-maximal
Hits are given with their value; - = inactive; ? = inconclusive; . = no result shown; ! = repeats disagree. Most compounds without a hit are left out; they make up all but 1.7% or so of the library.

SMILES | Vif imaging | F508del corr | FGF22 binding-1 | FGF22 binding-2 | TSA no protein | others
Cc1ccc(S(=O)(=O)N2CCN(C(=O)COC(=O)/C=C/c3ccc(C(F)(F)F)cc3)CC2)c(C)c1 | - | - | - | . | .
COc1ccc(NC(=O)N(C)C[C@@H]2Oc3ccc(NS(=O)(=O)c4ccc(OC)cc4)cc3CC(=O)N([C@H](C)CO)C[C@@H]2C)cc1 | . | - | 7.6 | - | -
Nc1nccc(-c2ccc(-n3cccc3)cc2)n1 | - | - | 2.3 | - | -
Cc1cc(C)n(-c2ccc(F)cc2)c(=O)c1C(=O)O | - | . | . | . | .
O=C(C1CCCCC1)N1CC2(C1)[C@@H](c1ccccc1)[C@@H](CO)N2Cc1ccccc1F | . | - | - | . | .
COc1ccc(S(=O)(=O)N[C@@H]2CC[C@@H](CCn3cc(C(C)C)nn3)O[C@@H]2CO)cc1 | . | - | - | . | .
COc1ccc(Cl)cc1NC(=O)CCN1C(=O)NC(C)(C)C1=O | - | - | - | . | .
CC(C)(C)c1ccc(S(=O)(=O)NC(=O)C2(C)CCN2C(=O)Cc2ccc(Cl)cc2Cl)cc1 (configuration not stated) | - | - | - | . | .
COc1cc(NC(=O)c2csc(N)n2)cc(C(=O)Nc2cccc(C(F)(F)F)c2)c1 | - | 8.0! | 1.6! | - | 11µM
Cc1ccc2c(c1)c(CC(=O)Nc1ccc(C)c(F)c1)c(C(=O)O)n2C | - | - | 1.6 | - | -
Oc1ccc(-c2nc3ccccc3s2)c(O)c1 | - | - | 1.3 | - | -
COc1ccc(NS(=O)(=O)c2cc(N=Nc3c(O)[nH]c(=O)[nH]c3=O)ccc2Cl)cc1 | - | - | 1.4 | - | -
COc1cccc(CNC(=O)C[C@H]2C=C[C@@H](NS(=O)(=O)c3ccccc3OC)[C@H](CO)O2)c1 | . | - | - | . | .
CN(C)C(=O)C[C@@H]1CC[C@H]2[C@H](COc3ccc(NC(=O)c4cnccn4)cc3C(=O)N2C)O1 | . | - | - | . | .
CC(=O)N(C)C[C@@H]1Oc2cc(C#CC3CCCC3)ccc2S(=O)(=O)N([C@@H](C)CO)C[C@H]1C | . | - | - | . | .
O=C(NCc1nnc(SCC(=O)N2CCCc3ccccc32)o1)c1ccco1 | - | . | - | . | .
COc1cc(/C=C2\SC(=Nc3ccc(O)cc3)NC2=O)cc(OC)c1O | - | - | - | . | .
COc1ccc(N2C(=O)C(CC(=O)Nc3ccccc3)N(Cc3ccccn3)C2=S)cc1 (configuration not stated) | - | - | 1.7 | - | -
COc1cc(NC(=O)c2cnc(N)o2)cc(C(=O)Nc2cccc(C(F)(F)F)c2)c1 | - | - | 2.2! | - | -
CCOc1ccc(NS(=O)(=O)c2ccc(C(=O)NNC(=O)c3ccccc3O)cc2)cc1 | - | - | 1.4 | - | -
CC1CC(C)CN(CC(=O)c2cccs2)C1 (configuration not stated) | - | - | - | . | .
C[C@H]1CN([C@@H](C)CO)C(=O)c2cccc(NC(=O)C3CC3)c2O[C@H]1CN(C)C(=O)Nc1ccccc1 | . | - | - | . | .
CCN(c1ccccc1)S(=O)(=O)c1ccc(OC)c(NC(=O)c2ccccc2OC)c1 | - | - | - | . | .
CN1C(=O)c2cc(NC(=O)c3cccc(F)c3)ccc2OC[C@H]2O[C@@H](CC(=O)N3CCc4ccccc4C3)CC[C@H]21 | . | - | 1.3 | - | -
COc1ccc(NC(=O)N(C)C[C@@H]2Oc3ccc(NS(=O)(=O)c4ccccc4)cc3C(=O)N([C@H](C)CO)C[C@H]2C)cc1 | . | - | 5.0 | - | -
SMILES | Vif imaging | F508del corr | FGF22 binding-1 | FGF22 binding-2 | TSA no protein | others
CS(=O)(=O)C1=NN2C(=N)/C(=C\c3ccc(OC(=O)c4ccco4)cc3)C(=O)N=C2S1 | - | - | - | . | .
C[C@@H]1CN([C@H](C)CO)C(=O)Cc2cc(NC(=O)NC3CCCCC3)ccc2O[C@H]1CN(C)S(=O)(=O)c1ccc(F)cc1 | . | - | - | . | .
O=C(C[C@H]1CC[C@H](NC(=O)Nc2ccc(C(F)(F)F)cc2)[C@H](CO)O1)NCc1ccccn1 | . | - | - | . | .
O=C1c2ccccc2C(=O)N1C[C@@H]1CCCN(Cc2ccc(OCCO)cc2)C1 | . | - | - | . | .
C[C@H](CO)N1C[C@H](C)[C@@H](CN(C)C(=O)C2CC2)OCc2ccccc2-c2ccccc2C1=O | . | - | 11 | - | -
CN1/C(=C/C=N/n2cnnc2)C(C)(C)c2ccccc21 | - | . | . | . | .
Nc1cccc(-c2nc3ccc(C(=O)c4ccccc4)cc3[nH]2)c1 | - | - | 13 | - | - | FGF22 TSA=-
CC(C)CC#Cc1ccc2c(c1)O[C@H](CN(C)C(=O)c1ccccn1)[C@H](C)CN([C@H](C)CO)S2(=O)=O | . | - | - | . | .
C[C@H](CO)N1C[C@H](C)[C@H](CN(C)CC2CCCCC2)Oc2c(NC(=O)Nc3ccc4c(c3)OCO4)cccc2C1=O | . | - | 1.4 | - | -
C[C@@H]1CN([C@H](C)CO)C(=O)c2cc(NC(=O)CCN3CCOCC3)ccc2O[C@H]1CN(C)C(=O)Nc1ccc(C(F)(F)F)cc1 | . | - | - | . | .
CN1C(=O)c2cc(NC(=O)c3cccc(F)c3)ccc2OC[C@H]2O[C@@H](CC(=O)NCc3ccccc3)CC[C@H]21 | . | - | 1.7 | - | -
COc1ccc(NC(=O)CSc2nncs2)cc1S(N)(=O)=O | - | - | - | . | .
CCc1ccc(/C=C2/C(=O)N(c3ccccc3)C(=S)N2CC(=O)OC)s1 | - | . | . | . | .
CN1CCN(C(=O)C2=C[C@@H](c3ccc4c(c3)OCO4)C[C@@H](OCCCCO)O2)CC1 | . | - | - | . | .
Cc1ccc(NC(=O)CN2C(=O)NC(Cc3c[nH]c4ccccc34)C2=O)cc1 (configuration not stated) | - | - | 1.7 | - | -
COc1cc(NC(=O)COc2ccccc2C)ccc1NC(=O)c1ccco1 | - | - | - | . | .
C[C@H](CCC(=O)O)[C@H]1CC[C@H]2[C@@H]3CC[C@@H]4C[C@H](O)CC[C@]4(C)[C@H]3CC[C@]12C | - | - | - | . | .
C=CCNc1nc(Nc2ccc([N+](=O)[O-])cc2)nc(OC)n1 | - | . | . | . | .
C/C=C/c1ccc2c(c1)O[C@@H](CN(C)C(=O)Nc1cccc(F)c1)[C@@H](C)CN([C@@H](C)CO)S2(=O)=O | . | - | 1.5 | - | -
O=C(COC(=O)CNC(=O)c1ccccc1)NCCc1ccccc1 | - | - | - | . | .
